The nature of assay [1]: Validation of Assay for Modulators of Lamin A Splicing (AID 1459; active = well fitted curve in the direction sought with a large enough effect in the signal ratio; the % refers to the signal ratio;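 note: cells exposed to compound for two days before reading; 0% is about no effect; ratio rise marks activators and ratio drop marks inhibitors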). The essentials: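 Splicing correction is reported by an EGFP-containing lamin A minigene in stably transfected S3 HeLa cells, while DsRed2 controls for viability and nonspecific signal. Cells are exposed to compounds for 48 hrs before the GFP over RFP ratio is taken.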
Assay [2] concerns the target DNA repair nuclease/redox regulator APEX1 (Homo sapiens) (UniProt P27695). In words: qHTS Validation Assay for Inhibitors of the Human Apurinic/apyrimidinic Endonuclease 1 (APE1) (AID 1705; note: potency is the fitted concentration of half-maximal effect;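 for activity change, negative = inhibition: TAMRA fluorescence gain over two minutes as APE1 cuts a quenched THF abasic duplex; % is set by controls: 0 for no effect and ±100 for the full control effect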). The procedure, abridged:
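Endonuclease activity of human APE1 is followed as dequenching when the enzyme incises a tetrahydrofuran abasic site in a short duplex labelled 5'-TAMRA/3'-BHQ-2 (50 nM final), after 15 min enzyme–compound preincubation at room temperature.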

Assay [3] deals with Alpha-galactosidase A (Homo sapiens) (UniProt P06280). In words: Counterscreen for Glucocerebrosidase Inhibitors: qHTS Assay for Human alpha-Galactosidase at pH 4.5 (AID 992). Note: 0% is about no effect. The essentials:
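Read-out is 4-methylumbelliferone fluorescence (365 nm excitation, 440 nm emission) after a pH 10 NaOH/glycine stop. Reactions held 2 nM enzyme and 80 uM substrate at pH 4.5 for 20 min at room temperature.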

In assay [4] the target is alpha-glucosidase (Oryza sativa, rice) (UniProt Q653V4). In words: Counterscreen for Glucocerebrosidase Inhibitors: qHTS Assay for Rice alpha-Glucosidase at pH 5.0 (AID 997).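 Note: 0% = full activity with enzyme and -100% = basal without enzyme.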 The essentials:
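Rice alpha-glucosidase (4 nM final) with 400 uM 4-methylumbelliferyl-alpha-D-glucopyranoside in citrate buffer pH 5.0, 20 min at room temperature, stopped at pH 10; fluorescence 365/440 nm, compounds 0.7 nM–77 uM, AC50 from Hill fits.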

A short description of assay [5]: qHTS Assay for Lipid Storage Modulators (AID 1519; calls by dose curve; for activity change, negative = inhibition: % is set by controls: 0 for no effect and ±100 for the full control effect). As to conditions: Drosophila S3 cells, BODIPY lipid droplet/cell ratio, laser cytometry, cells loaded with oleic acid. The procedure, abridged:
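Cells seeded at 5,000 per well were treated with compounds over a concentration series and loaded with oleic acid (400 uM, as added). Lipid droplet fluorescence (488 nm excitation, 500-530 nm channel) was read by laser-scanning cytometry and normalized to 20 uM Triacsin C.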
A general note: Quantitative high-throughput screening tests each substance at several concentrations.

Assay [6] is described as follows: Counterscreen for APE1 Inhibitors: Fluorescent Dye Displacement Validation Assay (AID 1707).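 Note: plate controls were ThO with dsDNA and no compound for no effect and ThO without dsDNA for full effect.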 The procedure, abridged:
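ThO 250 nM + dsDNA 50 nM (THF abasic site, 5'-TAMRA), Tris-HCl pH7.5/50mM NaCl/2 mM MgCl2/0.01% Tween-20; compounds pin-transferred; ex 480/em 540 nm endpoint. Neutral = no compound; no-DNA ThO wells = negative control.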
In general terms: A counterscreen serves to expose hits that act by an unwanted route or on another target.

Assay [7] in a line: Cell Viability - LYMP2-025 (AID 976).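 Note: plate controls were DMSO only for no effect and tetraoctylammonium bromide control for full effect.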 The procedure, abridged:
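Human lymphoblastoid LYMP2-025 cells, 2500/well, exposed 24 h at 37 C in complete medium in 1536-well qHTS. Viability as cellular ATP by CellTiter-Glo luminescence; AC50 from Hill fits of concentration-response data.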

The nature of assay [8]: Cell Viability - LYMP2-006 (AID 978). Note: % is set by controls: 0 for no effect and ±100 for the full control effect; nearly all actives have a fitted effect of over 60% in size. The procedure, abridged: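 Concentration-dependent loss of intracellular ATP in a human lymphoblastoid line after 24 hr treatment at 37 C was measured by CellTiter-Glo luminescence, with AC50 values obtained from standard Hill-equation modelling.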
Assay [9] can be described thus: Cell Viability - LYMP2-007 (AID 979).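 Note: cells exposed to compound for 24 h before reading; 0% = DMSO only and the negative end = 92 µM tetraoctylammonium bromide; nearly all actives have a fitted effect of over 60% in size.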 The procedure, abridged: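 Human lymphoblastoid LYMP2-007 cells (2500/well) preincubated 5 h at 37 C, then treated 24 h at 37 C in complete medium. Viability by CellTiter-Glo ATP luminescence after 30 min at room temperature; AC50 from Hill fits.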
Assay [10] can be described thus: Cell Viability - LYMP2-008 (AID 980). Note: % is set by controls: 0 for no effect and ±100 for the full control effect; nearly all actives have a fitted effect of over 60% in size. The essentials: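 LYMP2-008 lymphoblastoid cells (2500/well) plated 5 h, then treated 24 h at 37 C in complete medium. Viability read as intracellular ATP by CellTiter-Glo luminescence after 30 min at room temperature; AC50 from Hill fits.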
Assay [11] in a line: Cell Viability - LYMP2-010 (AID 981). Note: % is set by controls: 0 for no effect and ±100 for the full control effect; nearly all actives have a fitted effect of over 55% in size. The essentials: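 Human lymphoblastoid LYMP2-010 cells (2500/well) treated 24 h at 37 C in complete medium; viability read as intracellular ATP by CellTiter-Glo luminescence. AC50 from Hill fits of concentration-response data; tetraoctylammonium bromide positive control.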
Assay [12] is described as follows: Cell Viability - LYMP2-012 (AID 982).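 Note: cellular ATP by luciferase luminescence where a drop means cytotoxicity; cells exposed to compound for one day before reading; 0% = DMSO only and full loss = 92 µM tetraoctylammonium bromide; nearly all actives have a fitted effect of over 55% in size.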
Assay [13] is described as follows: Cell Viability - LYMP2-014 (AID 983).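 Note: plate controls were DMSO only for no effect and 92 µM tetraoctylammonium bromide for full effect; nearly all actives have a fitted effect of over 50% in size.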 The procedure, abridged: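 LYMP2-014 human lymphoblastoid cells, 2500/well, treated 24 h at 37 C in complete medium; viability by CellTiter-Glo ATP luminescence after 30 min at room temperature. AC50 from Hill fits of qHTS concentration-response; tetraoctylammonium bromide positive control.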
Assay [14] in a line: Cell Viability - LYMP2-016 (AID 984). Note: % is set by controls: 0 for no effect and ±100 for the full control effect; nearly all actives have a fitted effect of over 55% in size. The essentials: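 Acute toxicity in a Coriell human lymphoblastoid line is scored as loss of intracellular ATP over 24 h of treatment in complete medium. CellTiter-Glo signal is fitted across concentrations with the Hill equation to give AC50.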
Assay [15] can be described thus: Cell Viability - LYMP2-018 (AID 985).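 Note: compound exposure lasted 24 hr at 37 °C; plate controls were DMSO only for no effect and tetraoctylammonium bromide at 92 µM for full effect; nearly all actives have a fitted effect of over 50% in size.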 The procedure, abridged:
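Human lymphoblastoid LYMP2-018 cells, 2500/well, settled 5 hr at 37 C then exposed to compound 24 hr at 37 C; intracellular ATP measured by CellTiter-Glo luminescence. AC50 from Hill-equation concentration-response fits.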

A short description of assay [16]: Cell Viability - LYMP2-020 (AID 986).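 Note: plate controls were DMSO only for no effect and tetraoctylammonium bromide at 92 µM for full effect; nearly all actives have a fitted effect of over 55% in size.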 The procedure, abridged:
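Human lymphoblastoid LYMP2-020 cells (2500/well) preincubated 5 h at 37 C, then treated 24 h at 37 C. Viability measured as intracellular ATP by CellTiter-Glo luminescence after 30 min at room temperature; AC50 from Hill fits.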

Assay [17] is described as follows: Cell Viability - LYMP2-022 (AID 987). The essentials: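 LYMP2-022 lymphoblastoid cells (2500/well, complete medium) were treated with compounds for 24 hours at 37 C; intracellular ATP was then read by CellTiter-Glo luminescence after 30 min at room temperature. AC50 values were derived from Hill-equation fits.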
Assay [18] is described as follows: Cell Viability - LYMP2-024 (AID 988).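 Note: plate controls were DMSO only for no effect and 92 µM tetraoctylammonium bromide for full effect; nearly all actives have a fitted effect of over 60% in size.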 The essentials:
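Human lymphoblastoid LYMP2-024 cells (2500/well) rested 5 hr, then treated with compound for 24 hr at 37 C in complete medium. Viability was measured as intracellular ATP by CellTiter-Glo luminescence. AC50 values came from Hill-equation fits.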

Assay [19] in a line: Cell Viability - LYMP1-002 - Assay at 24 hr (AID 993). Note: % is set by controls: 0 for no effect and ±100 for the full control effect. The essentials: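 Human lymphoblastoid LYMP1-002 cells (2500/well) treated 24 h at 37 °C; viability as intracellular ATP by CellTiter-Glo luminescence. Tetraoctylammonium bromide as positive control; AC50 from Hill-equation fits of qHTS concentration-response.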
Assay [20] in a line: Cell Viability - LYMP1-002 - Assay at 40 hr (AID 994). The essentials: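 LYMP1-002 human lymphoblastoid cells (2500/well, complete medium) were treated with compounds for 40 hr at 37 C. Intracellular ATP was measured by CellTiter-Glo luminescence, and AC50 values came from Hill-equation fits of concentration-response data; tetraoctylammonium bromide was the positive control.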

The mark [21] stands for this setting: measured here: cell count channel max response.
Where [22] appears, read: measured here: lipid channel max response.

SMILES strings stand for the structures. Values joined by “and” are separate entries in the source; they are usually repeats but may differ in a detail not shown here. Equal entries are not always repeated. Results filed as inconclusive are left out. Active and inactive are the calls of the source. Unless noted, calls come from the whole dose curve; as a rule, active = well fitted curve in the direction sought with a large enough effect; inconclusive = small, poorly fitted or top-dose-only effect, or another doubt; inactive = no such curve, though single readings can be large; an effect the other way counts as inactive or inconclusive.

DNA repair nuclease/redox regulator APEX1 (Homo sapiens), sequence (P27695 whole entry, looked up): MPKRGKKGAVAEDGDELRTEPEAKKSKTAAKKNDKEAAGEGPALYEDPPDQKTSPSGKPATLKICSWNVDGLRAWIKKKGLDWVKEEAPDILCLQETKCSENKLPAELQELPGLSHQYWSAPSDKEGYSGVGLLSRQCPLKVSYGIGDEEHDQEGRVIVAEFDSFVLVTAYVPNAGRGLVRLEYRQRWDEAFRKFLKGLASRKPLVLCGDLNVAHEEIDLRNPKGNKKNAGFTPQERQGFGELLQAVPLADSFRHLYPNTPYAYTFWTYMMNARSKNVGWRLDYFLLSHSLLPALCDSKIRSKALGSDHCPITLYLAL
Alpha-galactosidase A (Homo sapiens), sequence (P06280 whole entry, looked up): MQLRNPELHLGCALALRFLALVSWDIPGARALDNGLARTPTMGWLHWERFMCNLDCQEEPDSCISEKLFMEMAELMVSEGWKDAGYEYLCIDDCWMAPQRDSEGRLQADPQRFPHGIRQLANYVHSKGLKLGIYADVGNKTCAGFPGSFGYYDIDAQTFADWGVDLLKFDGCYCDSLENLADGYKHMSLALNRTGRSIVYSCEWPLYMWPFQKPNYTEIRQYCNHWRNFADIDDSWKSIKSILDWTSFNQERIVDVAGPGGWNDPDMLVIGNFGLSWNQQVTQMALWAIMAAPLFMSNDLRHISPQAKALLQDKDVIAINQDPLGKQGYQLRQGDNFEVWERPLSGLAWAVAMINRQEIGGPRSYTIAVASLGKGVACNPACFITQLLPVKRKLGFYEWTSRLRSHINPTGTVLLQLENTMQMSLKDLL

With `CC(CCc1ccc(O)cc1)NCCc1ccc(O)c(O)c1` (stereo unspecified), the result in assay [1] was inactive. In assay [2], the Potency result was “inactive”.
Take `O=C(c1ccc(F)cc1)C1CCN(CCn2c(=O)[nH]c3ccccc3c2=O)CC1`: the compound was called inactive in assay [3], in [4] and in assay [1]. Moreover, the activity change, negative = inhibition in assay [5] (at 57.5 µM (top of the series)) is 3.6% (inactive) and 3.32% (inactive). Further, the max response in assay [5] (setting [21]) was 11.4% and 58.6%; in [5] (setting [22]) it was 27.6% and 62%. For the same compound, the Potency entry in assay [2] is “inactive”.
As for `COc1ccccc1OCC(O)CN1CCN(CC(=O)Nc2c(C)cccc2C)CC1` (stereo unspecified), in assay [1], the result was inactive. In addition, the activity change, negative = inhibition in assay [5] (at 57.5 µM (top of the series)) is 13.2% (inactive). For the same compound, the values for the max response in assay [5] (setting [21]) and in assay [5] (setting [22]) were 8.98% and 24.1%, respectively. The Potency result in [2] was “inactive”.
Turning to `COc1ccc(C2CNC(=O)C2)cc1OC1CCCC1` (stereo unspecified), the call in assay [3], in assay [4] and in [1] was inactive. In [2], the Potency entry was “inactive”.
For the compound `CN1CCC(=C2c3ccccc3C=Cc3ccccc32)CC1`, the outcome in assay [3] and in assay [4] was inactive. Also, the values for the activity change, negative = inhibition in [5] (at 25.7 µM (top of the series)) and in assay [5] (at 57.5 µM (top of the series)) were -4.01% (inactive) and 0.516% (inactive), respectively. Besides, the max response was 4.35% and -11% in assay [5] (setting [21]); -0.358% and -12.9% in assay [5] (setting [22]). The Potency result in [2] and in assay [6] was “inactive” throughout.
Turning to `CC1COc2c(N3CCN(C)CC3)c(F)cc3c(=O)c(C(=O)O)cn1c23` (stereo unspecified), in assay [1], the result was inactive. Besides, in assay [5] (at 57.5 µM (top of the series)), the activity change, negative = inhibition was 6.1% (inactive) and 7.75% (inactive). Moreover, the max response in assay [5] (setting [21]) is 10.5% and 11.1%; in assay [5] (setting [22]) it was 20.7% and 20.3%. For the same compound, the Potency result in assay [2] is “inactive”.
For the compound `CC(C(=O)O)c1cccc(C(=O)c2ccccc2)c1` (stereo unspecified), in assay [1], the outcome was inactive. For the same compound, the Potency entry in assay [2] and in assay [6] was “inactive” in each case.
For the compound `O=C1c2c(O)ccc(O)c2C(=O)c2c(NCCNCCO)ccc(NCCNCCO)c21`, the result in assay [3] and in assay [4] was inactive. The activity change, negative = inhibition in assay [5] (at 25.7 µM (top of the series)) was 0.282% (inactive); in assay [5] (at 57.5 µM (top of the series)), -5.29% (inactive). In addition, the max response in assay [5] (setting [21]) is -20.6% and -20.2%; in [5] (setting [22]), -20.7% and -20.9%. Further, the Potency in [2] was 2 µM (active). The Potency entry in assay [6] is “inactive”.
As to `O=C1N(c2ccccc2)c2ccccc2C1(Cc1ccncc1)Cc1ccncc1`, the outcome in assay [3], in assay [4] and in assay [1] was inactive. In assay [2], the Potency result is “inactive”.
Regarding `CN(C)c1nc(N(C)C)nc(N(C)C)n1`, the call in [3], in assay [4] and in [1] was inactive. In addition, the activity change, negative = inhibition was -1.28% (inactive) in assay [5] (at 25.7 µM (top of the series)); 7.55% (inactive) and -0.1% (inactive) in assay [5] (at 57.5 µM (top of the series)). Also, the max response in assay [5] (setting [21]) is 4.02% and 17.6% and 11.3%; in [5] (setting [22]), 2.91% and 27.7% and 12.4%. In addition, the Potency entry in assay [2] and in assay [6] was “inactive” each time.
As for `Cn1cnc2c1c(=O)[nH]c(=O)n2C`, the compound was called inactive in [3], in assay [4] and in assay [1]. The activity change, negative = inhibition in assay [5] (at 25.7 µM (top of the series)) was -1.11% (inactive); in [5] (at 57.5 µM (top of the series)) it was -1.44% (inactive) and 2.73% (inactive). Besides, the max response was -1.67% and 17.8% and 14.4% in assay [5] (setting [21]); -0.915% and 15.2% and 17.5% in assay [5] (setting [22]). Also, the Potency entry in assay [2] is “inactive”.
As to `CN1CCC(=C2c3ccccc3CC(=O)c3sccc32)CC1`, the compound was called inactive in assay [3] and in assay [4]. For the same compound, the activity change, negative = inhibition in assay [5] (at 25.7 µM (top of the series)) was -3.11% (inactive); in assay [5] (at 57.5 µM (top of the series)), 1.94% (inactive). For the same compound, the max response in [5] (setting [21]) was 0.637% and -29.8%; in [5] (setting [22]), -3.73% and -28.3%. For the same compound, the Potency entry in [2] and in assay [6] was “inactive” each time.
For the compound `Clc1ccc2c(c1)C(N1CCNCC1)=Nc1ccccc1O2`, the outcome in assay [3], in assay [4] and in [1] was inactive. Further, the activity change, negative = inhibition in [5] (at 25.7 µM (top of the series)) was -5.1% (inactive); in assay [5] (at 57.5 µM (top of the series)), 3.92% (inactive) and 1.18% (inactive). In addition, the max response in assay [5] (setting [21]) is -3.99% and 1.39% and 11.5%; in assay [5] (setting [22]) it was -7.98% and 5.5% and 12.2%. Besides, the Potency entry in assay [2] was “inactive”.
Regarding `NCCS(=O)(=O)O`, the compound was classed as inactive in assay [7], in assay [8], in [9], in assay [10], in assay [11] and in assay [12]. Further, the compound was classed as inactive in assay [13], in assay [14], in assay [15], in assay [16], in assay [17] and in assay [18]. Besides, the call in assay [3], in [19], in assay [4] and in assay [1] was inactive. The Potency entry in assay [20], in assay [2] and in [6] was “inactive” in each case. In addition, in [5] (at 57.5 µM (top of the series)), the activity change, negative = inhibition was 4.96% (inactive) and -0.7% (inactive). For the same compound, the max response in assay [5] (setting [21]) was -11.2% and -31.9%; in [5] (setting [22]), 15.8% and -31.4%.

Values taken from PubChem BioAssay (NCATS).
